The nature of test [1]: qHTS profiling of the MIPE4 collection as inhibitors of Plasmodium falciparum (3D7) proliferation (AID 743344).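 Also: scaled between DMSO vehicle wells and 0.29 µM artemisinin as full inhibition.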 The conditions noted are these: P. falciparum 3D7 in erythrocytes, SYBR Green DNA fluorescence, 72 h; at 28.5 µM unless noted. In outline:
(§1)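 Erythrocytes infected with P. falciparum (0.3% parasitemia, 2.5% hematocrit) incubated with compounds 72 h at 37 C, 5% CO2. Lysis with saponin/Triton buffer containing SYBR Green I, overnight at room temperature in the dark; DNA fluorescence (485/535 nm) normalised to 0.29 uM artemisinin and DMSO.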
A general note: In qHTS, concentration-response curves come from the screen itself.

A short description of test [2]: qHTS profiling of the MIPE4 collection as inhibitors of Plasmodium falciparum (DD2) proliferation (AID 743345). The conditions noted are these: P. falciparum Dd2 in erythrocytes, SYBR Green DNA, 72 h; at 28.5 µM unless noted. In outline: as §1
The nature of test [3]: qHTS profiling of the MIPE4 collection as inhibitors of Plasmodium falciparum (DD2) proliferation (Rep 2) (AID 743346). Particulars: P. falciparum Dd2 in erythrocytes, SYBR Green DNA, 72 h; at 28.5 µM unless noted. A digest of the protocol:
as §1

Test [4] is described as follows: High-throughput drug toxicity screening in the BPDCN cell line Gen2.2 (AID 1224824).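 Also: cells exposed to compounds for 48 h before reading.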 Particulars: Gen2.2 BPDCN cells; at 45.8 µM (top of the series) unless noted. In outline:
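Seed 500 exponentially growing Gen2.2 cells/well; add compounds by pin tool; incubate 48 h, 37 °C, 5% CO2; add CellTiter-Glo, 15 min RT; read luminescence. % activity vs DMSO (100%) and bortezomib (0%).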

A short description of test [5]: High-throughput drug toxicity screening in the BPDCN cell line Cal-1 (AID 1224825). The conditions noted are these: Cal-1 BPDCN cell viability, qHTS; at 45.8 µM (top of the series) unless noted. In outline: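 500 Cal-1 cells/well, RPMI + glutamine + 10% FBS (phenol red-free); cpd added by pin tool; 48 h, 37C, 5% CO2; CTG 15 min RT, lumi read. Normalised: DMSO 100%, bortezomib 9.2 uM 0%.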

A short description of test [6]: qHTS assay for measurement of the activity of small molecule inhibitors on Zika virus induced Caspase-3 activity in human iPSC derived neural progenitor cells (hNPCs) (AID 1224857; active = well fitted curve in the direction sought with a large enough effect; an effect the other way counts as inactive or inconclusive; also: % of control where 0% means no effect; nearly all actives have a fitted effect of over 65% in size). In outline:
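hNPCs seeded 350 cells/well, cultured 16–20 h; compounds added 1 h before ZIKV (2 FFU/cell), 37 C 6 h. Caspase-Glo 3/7 luminescence after 30 min RT; % inhibition from induction scaled to uninfected (0%) and infected (100%) wells.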

A short description of test [7]: qHTS assay for measurement of the activity of small molecule inhibitors on Zika virus induced Caspase-3 activity in human astrocytoma cells (AID 1224859; active = well fitted curve in the direction sought with a large enough effect; an effect the other way counts as inactive or inconclusive;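 also: plate controls were ZIKV-infected untreated cells for no effect and uninfected cells for full effect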). A digest of the protocol: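 Luminescence read-out (Caspase-Glo 3/7, 30 min RT) of caspase activity in SNB-19 cells infected 6 h with ZIKV, 2 FFU/cell, after 1 h compound pretreatment; % inhibition from induction normalised to uninfected (0%) and infected (100%) wells.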

A short description of test [8]: qHTS Screen of the MIPE 4.0 Collection Against Ewings Sarcoma (RDES) (AID 1259252; active = well fitted curve in the direction sought with a large enough effect; an effect the other way counts as inactive or inconclusive; also: nearly all actives have a fitted effect of over 35% in size; also: potency is read from the fitted curve at half-maximal effect). A digest of the protocol:
(§2)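 After a 4 h attachment period in RPMI/5% FBS, cells were pin-dosed with test compounds; DMSO served as negative and 9.2 uM bortezomib (final) as positive control. Luminescent CellTiter-Glo signal at 48 h defined viability.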

Test [9] is described as follows: qHTS Screen of the MIPE 4.0 Collection Against Ewings Sarcoma (TC71) (AID 1259253; active = well fitted curve in the direction sought with a large enough effect; an effect the other way counts as inactive or inconclusive; also: nearly all actives have a fitted effect of over 40% in size; also: potency is read from the fitted curve at half-maximal effect). In outline:
as §2

Test [10] can be described thus: qHTS Screen of the MIPE 4.0 Collection Against Ewings Sarcoma (EW8) (AID 1259255; active = well fitted curve in the direction sought with a large enough effect; an effect the other way counts as inactive or inconclusive; also: nearly all actives have a fitted effect of over 35% in size; also: potency is read from the fitted curve at half-maximal effect;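 as to viability: 100% = DMSO-treated cells and 0% = medium-only wells without cells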). A digest of the protocol:
as §2

The nature of test [11]: qHTS profiling of the MIPE4 collection as inhibitors of Plasmodium falciparum (HB3) proliferation (AID 743347).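 Also: plate controls were DMSO vehicle wells for no effect and artemisinin wells for full effect.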 Particulars: P. falciparum HB3 in erythrocytes, SYBR Green DNA, 72 h; at 28.5 µM unless noted. A digest of the protocol: as §1
The nature of test [12]: qHTS assay to identify small molecule inhibitors of chordoma cells - UCH-1 (AID 1259355; active = well fitted curve in the direction sought with a large enough effect; an effect the other way counts as inactive or inconclusive; also: % is scaled to controls: 0 for no effect and ±100 for the full control effect; nearly all actives have a fitted effect of over 55% in size). A digest of the protocol:
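Seed 800 cells per well; incubate overnight at 37 C, 5% CO2. Add test compounds (15 concentrations), then the auranofin–topoisomerase-agent combination. Incubate 48hr, add CellTiter-Glo, wait 30min, read luminescence.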

Test [13] in a line: qHTS Screen of the MIPE 4.0 Collection Against Ewings Sarcoma (TC32) (AID 1259256; active = well fitted curve in the direction sought with a large enough effect; an effect the other way counts as inactive or inconclusive; also: potency is read from the fitted curve at half-maximal effect; nearly all actives have a fitted effect of over 45% in size). In outline: as §2

Molecules are shown by their SMILES. Inconclusive results are not listed. Activity calls are given as the source filed them. Unless noted, no rule for the calls is given here.

`COc1cc(Cl)cn2c(-c3cccc(NC4CNC4)n3)cnc12` gave a parasite growth, % of DMSO control in test [1] of 39.6%. Further, in [2], the parasite growth remaining, % of DMSO control (lower = more inhibition) was 27.3%. This molecule also displayed a parasite growth, % of control (lower = inhibition) in [3] of 33.2%. Further, the cell viability, % of control (lower = more cytotoxic) in [4] turned out to be 91.4%. Further, the viability (% of control) in test [5] was found to be 5.98%. Also, the Potency entry in [6], in [7] and in [10] was “inactive” each time. In addition, the Potency in test [8] is 26.4 µM (active); in [9], 23.5 µM (active).
`CC(NCCc1ccc(O)cc1)C(O)c1ccc(O)cc1` (centres undefined) gave a parasite growth, % of DMSO control in [1] of 85%. For the same molecule, the parasite growth remaining, % of DMSO control (lower = more inhibition) in test [2] was determined as 102%. For the same molecule, the parasite growth, % of control (lower = inhibition) in test [3] came out at 73.8%. Moreover, the growth, % of control in test [11] came out at 96.6%. Besides, in test [4], the cell viability, % of control (lower = more cytotoxic) stood at 91%. Also, the viability (% of control) in test [5] was determined as 107%. Moreover, the Potency result in test [6], in test [7], in test [8], in [9] and in test [10] was “inactive” each time.
Molecule `Cc1[nH]c(C=C2C(=O)Nc3ccc(S(=O)(=O)N(C)c4cccc(Cl)c4)cc32)c(C)c1C(=O)N1CCN(C)CC1` showed a parasite growth, % of DMSO control in test [1] of 7.33%. Also, the parasite growth remaining, % of DMSO control (lower = more inhibition) in [2] stood at 9.96%. Moreover, the parasite growth, % of control (lower = inhibition) in [3] was 14.4%. The molecule also registered a growth, % of control in [11] of 4.63%. Moreover, the cell viability, % of control (lower = more cytotoxic) in test [4] is 2.96%. Also, the viability (% of control) in [5] turned out to be 0.852%. In addition, the Potency entry in test [6] and in [7] was “inactive” in each case. The Potency in test [8], in [9] and in test [10] was 26.4 µM (active) throughout.
In turn, `NS(=O)(=O)c1cc(Cl)c(Cl)c(S(N)(=O)=O)c1` gave a parasite growth, % of DMSO control in [1] of 101%. Further, the parasite growth remaining, % of DMSO control (lower = more inhibition) in [2] was 58.8%. Besides, the parasite growth, % of control (lower = inhibition) in test [3] amounted to 88.2%. The same molecule showed a growth, % of control in test [11] of 98.5%. Further, in test [4], the cell viability, % of control (lower = more cytotoxic) was 166%. Also, in test [5], the viability (% of control) stood at 125%. In addition, the Potency result in [6], in test [7], in test [8], in test [9] and in test [10] was “inactive” throughout. Besides, the molecule was classed as inactive in test [12].
The molecule `COc1cc(F)c(C(C)C)cc1-c1ccc(C(F)(F)F)cc1CN1C(=O)O[C@H](c2cc(C(F)(F)F)cc(C(F)(F)F)c2)[C@@H]1C` gave a parasite growth, % of DMSO control in test [1] of 6.82%. Besides, the parasite growth remaining, % of DMSO control (lower = more inhibition) in [2] is 9.07%. The parasite growth, % of control (lower = inhibition) in test [3] came to 31.9%. The molecule further returned a growth, % of control in [11] of 9.46%. Moreover, the cell viability, % of control (lower = more cytotoxic) in [4] was 115%. Besides, in test [5], the viability (% of control) amounted to 33.1%. The Potency entry in test [6], in test [7], in [8] and in [10] was “inactive” each time. Besides, the Potency in test [9] was 16.6 µM (active).
`Cc1ccc(NC(=O)Nc2cc(C(F)(F)F)ccc2F)cc1Nc1ccc2c(c1)NC(=O)C2=Cc1ccc[nH]1` returned a parasite growth, % of DMSO control in test [1] of 8.05%. Also, the parasite growth remaining, % of DMSO control (lower = more inhibition) in [2] worked out at 14.1%. In [3], this molecule registered a parasite growth, % of control (lower = inhibition) of 21.7%. The molecule also returned a growth, % of control in [11] of 10.9%. Besides, in test [4], the cell viability, % of control (lower = more cytotoxic) stood at 4.16%. Also, in [5], the viability (% of control) amounted to 2.92%. The Potency entry in [6] and in test [7] was “inactive” in each case. Moreover, the Potency in test [8] is 23.5 µM (active); in test [9], 26.4 µM (active); in test [13] it was 26.4 µM (active).
For `Cc1ccc(S(=O)(=O)Nc2nc3ccccc3nc2Nc2ccc3nsnc3c2)cc1`, the parasite growth remaining, % of DMSO control (lower = more inhibition) in test [2] was found to be 88% [at 9.64 µM]. The molecule also came in with a parasite growth, % of control (lower = inhibition) in test [3] of 36% [at 9.64 µM]. Besides, the cell viability, % of control (lower = more cytotoxic) in [4] is 7.38% [at 23.2 µM]. For the same molecule, the viability (% of control) in [5] turned out to be 14.1% [at 23.2 µM]. Besides, the Potency entry in test [6] and in [7] was “inactive” throughout. For the same molecule, the Potency in test [8] is 8.12 µM (active); in test [9], 12.9 µM (active); in [13], 16.2 µM (active).
`COc1ccc(-c2cc3nccn3c(Nc3ncccc3C(N)=O)n2)cc1OC`: the parasite growth, % of DMSO control in [1] was determined as 4.5%. Moreover, the parasite growth remaining, % of DMSO control (lower = more inhibition) in test [2] was 9.28%. For the same molecule, the parasite growth, % of control (lower = inhibition) in test [3] was found to be 5.75%. In addition, in test [4], the cell viability, % of control (lower = more cytotoxic) stood at 47.7%. The viability (% of control) in test [5] came to 26.1%. In addition, the Potency entry in [6] and in test [7] was “inactive” in each case. For the same molecule, the Potency was 14.8 µM (active) in [8] and 2.64 µM (active) in test [9].

The values above are taken from PubChem BioAssay (NCATS).
